In ChEMBL document CHEMBL3988442, “University of Dundee, Small-Polar-MMV Screening Library” (2021):
The campaign covered roughly 38,000 compounds. About 1,200 (3.2%) showed an effect of 50% or more. The median lay at about -58%. This is one part of a sample in which strong results are shown more often than they occur.

system: Plasmodium falciparum; experiment: Calibr Malaria Delayed Death Assay SOP; type: functional, organism-based; design: scale not given: in the data most compounds retested in dose-response had high values; conditions: concentration 4.99e-06 (unit not given; other assays of the set use mol/L)

In order of falling “Percent Effect” value:
1. CC[C@H]1CN2CC[C@H]1C[C@@H]2CNCc1ccc(OC(F)(F)F)cc1  85.66%
2. Cc1nnc(N2CC[C@@H](OCC3CC3)[C@@H](Cc3ccccc3)C2)s1.O=C(O)C(F)(F)F  84.3%
3. Cc1cc(C)n(C2CN(CC(O)c3cc(F)ccc3F)C2)n1 (stereo not drawn)  84.13%
4. Cc1c(C(C)N)cnn1-c1cccc2ccccc12 (stereo not drawn)  74.08%
5. CC[C@H]1CN2CC[C@H]1C[C@@H]2CNC(=O)Nc1cc(OC)cc(OC)c1  63.7%
6. CC[C@H]1CN2CC[C@H]1C[C@@H]2CNCc1ccc(N(C)C)cc1  62.75%
7. CC[C@H]1CN2CC[C@H]1C[C@@H]2CNCc1ccc2c(c1)OCO2  60.86%
8. Cc1nc(CN2CC[C@H](OCC3CC3)[C@@H]2Cc2cccnc2)cs1.O=C(O)C(F)(F)F.O=C(O)C(F)(F)F  60.39%
9. CC1CCN(C(=O)C2CCN(c3ccc(Cl)cc3C#N)CC2)CC1  59.54%
10. Cc1cnn(C2CN(CC(O)c3ccc(F)cc3)C2)c1 (stereo not drawn)  56.46%
11. COCC1CC2(CCN(CC3CC3)CC2)CN1Cc1csc(C)n1.O=C(O)C(F)(F)F.O=C(O)C(F)(F)F (stereo not drawn)  52%
12. COc1ccc(C(O)CN2CC(n3nc(C)cc3C)C2)cc1 (stereo not drawn)  47.1%
13. Cc1cnn(C2CN(CC(O)c3ccccc3)C2)c1 (stereo not drawn)  40.53%
14. CC[C@H]1CN2CC[C@H]1C[C@@H]2CNCc1cccc(C#N)c1  34.74%
15. Cn1ccnc1CCC1CCCCN1Cc1nccn1C (stereo not drawn)  23.43%
16. COc1ccc(C(O)CN2CC(n3cc(C)cn3)C2)cc1 (stereo not drawn)  19.27%
17. CCN1CCCC(O)(CNCc2ccc3c(c2)OCO3)C1 (stereo not drawn)  14.07%
18. CC[C@H]1CN2CC[C@H]1C[C@@H]2CNCc1ccc(OC)cc1  6.891%
19. Cc1nc(CN2CC[C@@H](OCC3CC3)[C@@H]2Cc2cccnc2)cs1.O=C(O)C(F)(F)F.O=C(O)C(F)(F)F  6.851%
20. COc1ccc(-n2ncc(C(C)NC3Cc4ccccc4C3)c2C)cc1 (stereo not drawn)  1.566%
21. CN(Cc1cc2cc(F)ccc2[nH]1)C(=O)C1CC(=O)N(C2CC2)C1 (stereo not drawn)  -1.915%
22. Cc1nnc(N2CC[C@H](OCC3CC3)[C@@H](Cc3ccccc3)C2)s1.O=C(O)C(F)(F)F  -5.425%
23. COCC1CC2(CCN(C(C)=O)CC2)CN1Cc1csc(C)n1.O=C(O)C(F)(F)F (stereo not drawn)  -10.79%
24. Fc1ccc(CN2Cc3nccn3CC(CN3CCOCC3)C2)cc1.O=C(O)C(F)(F)F.O=C(O)C(F)(F)F (stereo not drawn)  -18.4%
25. Cc1cnn(CCNCc2ccc(OCc3cscn3)cc2)c1  -21.22%
26. Cc1cc(C)n(C2CN(CC(O)COc3ccc(F)cc3)C2)n1 (stereo not drawn)  -22.32%
27. COc1cc(OC)c(C2CC(=O)Oc3cc(C)[nH]c(=O)c32)c(OC)c1 (stereo not drawn)  -23.56%
28. COc1ccc(CN(C)CC(=O)c2ccc3[nH]c(=O)[nH]c3c2)cc1F  -24.42%
29. CCN1CCC2(CC1)CC(COC)N(Cc1csc(C)n1)C2.O=C(O)C(F)(F)F.O=C(O)C(F)(F)F (stereo not drawn)  -25.47%
30. Cc1ccc(C(=O)Nc2ccc3c(c2)N(C)CCN(C)C3)c(=O)[nH]1  -25.5%
31. CC[C@H]1CN2CC[C@H]1C[C@@H]2CNC(=O)NC1CCCCC1  -27.77%
32. CCOC(C)c1nccn1CCC(=O)Nc1cc(C)on1 (stereo not drawn)  -31.31%
33. COc1cc(OC)cc(-c2noc(C(N)CCSC)n2)c1 (stereo not drawn)  -32.31%
34. Cc1cnn(C2CN(CC(=O)NCCc3cccs3)C2)c1  -35.32%
35. CC(C)NC(=O)NC[C@H]1C[C@@H]2CCN1C[C@@H]2CN(C)c1ccccc1  -39.27%
36. CO[C@@H]1CCN(c2nnc(C)s2)C[C@@H]1Cc1ccccc1.O=C(O)C(F)(F)F  -42.62%
37. Cc1ccc(OCC(C)NS(=O)(=O)Cc2ccon2)cc1 (stereo not drawn)  -50.51%
38. CC(=O)c1cccc(OCc2cc(C(=O)N3CCCCO3)n[nH]2)c1  -55.13%
39. CO[C@H]1CN(CC2CCOCC2)[C@@H]2CCCO[C@H]12.O=C(O)C(F)(F)F  -55.37%
40. CC[C@H]1CN2CC[C@H]1C[C@@H]2CNC(=O)Nc1ccccc1  -66.09%
41. Cc1cc(CN2CCO[C@H]3[C@H](OCc4csc(C)n4)CC[C@@H]32)no1.O=C(O)C(F)(F)F.O=C(O)C(F)(F)F  -78.11%
42. N#Cc1cc(Cl)ccc1N1CCN(C(=O)C2CCC2)CC1  -79.7%
43. COc1cccc(S(=O)(=O)NC(=O)CC2CCCO2)c1 (stereo not drawn)  -80.63%
44. CO[C@H]1CO[C@@]2(CCCN(C(=O)C3CC=CC3)C2)C1  -81.44%
45. CC[C@H]1CN2CC[C@H]1C[C@@H]2CNC(=O)Nc1cccc(C#N)c1  -82.85%
46. Cc1ccc(N2CC[C@H](OCC3CC3)[C@@H]2Cc2cccnc2)nn1.O=C(O)C(F)(F)F  -86.08%
47. CC[C@H]1CN2CC[C@H]1C[C@@H]2CNC(=O)Nc1cccc(C(F)(F)F)c1  -88.31%
48. CCn1cnc2c(cnn2-c2cccc(C)c2C)c1=O  -109.7%
49. Cc1cc(CN2CCOC(CNc3cccnn3)C2)no1 (stereo not drawn)  -113%
50. Cc1cc(C)n(C2CN(CCc3ccncc3)C2)n1  -117%
51. Cc1c(C(C)N)cnn1-c1ccccn1 (stereo not drawn)  -122.1%
52. Cc1cc(C)n(C2CN(CC(O)Cn3cccn3)C2)n1 (stereo not drawn)  -132.3%
53. CC(=O)c1c(O)n(C)c2ccc(F)cc12  -135.9%
54. Cc1noc(CN(C)C2CCCN(Cc3noc(C4CC4)n3)C2)n1 (stereo not drawn)  -141.9%
55. CCN(CC)C(=O)C1CCN(c2ccc(Cl)cc2C#N)CC1  -152.7%
56. Cc1c[nH]c(CN2CCCCC2CCn2ccnc2C)c(C)c1=O (stereo not drawn)  -167.9%
57. CC(C)CNC(=O)CSC1CCc2ccccc2NC1=O (stereo not drawn)  -170.7%
58. CC(C)c1ccc(NS(=O)(=O)CC2=NC(=O)n3cccc3C2=O)cc1  -194.3%
